Data as given in PubChem BioAssay (EPA / NIEHS).
Where “and” joins values, the source holds several entries; their conditions need not be identical. Equal values may be shown once. Inconclusive results are not listed. Some compounds were tested as several samples or in several runs, with calls that do not always agree. Calls of active or inactive are those of the source. The calls were made as follows: active = hit-call score of the fitted dose curve at least 0.9, where 1 is the maximum; inconclusive = response in the unintended direction; inactive = score below 0.9.

Tests used:
[1] = ATG_XTT_Cytotoxicity: Cytotoxicity Assessment in the Attagene TRANS-FACTORIAL HepG2 Assay (AID 2283584);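 as to AC50: XTT signal for cell number as viability in transfected HepG2 cells; cells exposed to compound for 24 h before reading; active means loss of viability signal versus DMSO baseline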
In short: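 Transfect HepG2 with GAL4-UAS reporter units, dose compound, incubate 24 h, then measure viable cell number by XTT. Fit concentration response against DMSO baseline.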

[2] = target: Cellular tumor antigen p53 (Homo sapiens) (UniProt P04637); assay: TOX21_p53_BLA_p2_ratio: Tox21 HCT-116 p53 Agonism Beta-lactamase Assay, Ratio, Phase 2 (AID 2283592)
In short: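 Cleaved-to-uncleaved substrate ratio (460 vs 530 nm) measured in HCT116 cells with an inducible beta-lactamase reporter linked to p53 activity. Compounds incubated 16 h at 37C before 2 h room-temperature CCF4-AM loading.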

[3] = TOX21_p53_BLA_p3_viability: Viability Assessment in the Tox21 HCT-116 p53 Agonism Beta-lactamase Assay, Phase 3 (AID 2283593);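 also: cells exposed to compound for 16 h before reading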
In short: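 HCT116 cells, 4000/well, dosed 5 h after plating by pin transfer (217-fold dilution from DMSO stock) and incubated 16 h at 37C, 5% CO2. Viability read as ATP luminescence with CellTiter-Glo after 30 min at room temperature.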

[4] = target: Cellular tumor antigen p53 (Homo sapiens) (UniProt P04637); assay: TOX21_p53_BLA_p3_ratio: Tox21 HCT-116 p53 Agonism Beta-lactamase Assay, Ratio, Phase 3 (AID 2283596)
In short: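 Cells were seeded at 4000/well, rested 5 h at 37C, then dosed with DMSO compound solutions (217-fold dilution) for 16 h. CCF4-AM substrate was loaded for 2 h at room temperature, and the 460/530 nm emission ratio was fitted for gain of signal versus DMSO.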

[5] = TOX21_p53_BLA_p4_viability: Viability Assessment in the Tox21 HCT-116 p53 Agonism Beta-lactamase Assay, Phase 4 (AID 2283597);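 also: hits lower the luminescence signal meaning cytotoxicity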
In short: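 Viability is taken as cellular ATP: after 16 h compound exposure of HCT116 cells and a 2 h room-temperature CCF4-AM substrate step, CellTiter-Glo reagent is added and luminescence is measured 30 min later.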

[6] = target: Cellular tumor antigen p53 (Homo sapiens) (UniProt P04637); assay: TOX21_p53_BLA_p5_ratio: Tox21 HCT-116 p53 Agonism Beta-lactamase Assay, Ratio, Phase 5 (AID 2283599)
In short: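 HCT-116 p53-bla cells (4000/well) plated 5 h, dosed with compound (217-fold DMSO dilution) for 16 h at 37 C; CCF4-AM substrate 2 h at room temperature. Activity is the 460/530 nm emission ratio (405 nm excitation), fitted in gain-of-signal direction versus DMSO.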

[7] = TOX21_p53_BLA_p5_viability: Viability Assessment in the Tox21 HCT-116 p53 Agonism Beta-lactamase Assay, Phase 5 (AID 2283600)
In short: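 Viability is taken from cellular ATP content, measured by luciferase luminescence in the same wells after the beta-lactamase ratio read. Cells are seeded at 4000 per well and exposed to DMSO-dissolved compounds, diluted 217-fold, for 16 h.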

[8] = target: Cellular tumor antigen p53 (Homo sapiens) (UniProt P04637); assay: TOX21_p53_BLA_p4_ratio: Tox21 HCT-116 p53 Agonism Beta-lactamase Assay, Ratio, Phase 4 (AID 2283601)
In short: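 HCT-116 p53 beta-lactamase reporter cells (4000/well) preincubated 5 h, then compound (217-fold dilution of DMSO stock) for 16 h at 37C. CCF4-AM substrate added 2 h at room temperature; 460/530 nm emission ratio fitted upward versus DMSO.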

[9] = TOX21_p53_BLA_p2_viability: Viability Assessment in the Tox21 HCT-116 p53 Agonism Beta-lactamase Assay, Phase 2 (AID 2283591);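 also: compound exposure lasted 16 h at 37 °C; actives lower the ATP signal meaning cytotoxicity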
In short: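 HCT116 p53-bla cells, 4000/well, dosed after 5 h plating (217-fold dilution of DMSO stocks) and incubated 16 h at 37C. Viability taken as cellular ATP by CellTiter-Glo luminescence after 30 min RT; signal loss marks cytotoxicity.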

Sequence of Cellular tumor antigen p53 (Homo sapiens) (P04637 whole entry, looked up): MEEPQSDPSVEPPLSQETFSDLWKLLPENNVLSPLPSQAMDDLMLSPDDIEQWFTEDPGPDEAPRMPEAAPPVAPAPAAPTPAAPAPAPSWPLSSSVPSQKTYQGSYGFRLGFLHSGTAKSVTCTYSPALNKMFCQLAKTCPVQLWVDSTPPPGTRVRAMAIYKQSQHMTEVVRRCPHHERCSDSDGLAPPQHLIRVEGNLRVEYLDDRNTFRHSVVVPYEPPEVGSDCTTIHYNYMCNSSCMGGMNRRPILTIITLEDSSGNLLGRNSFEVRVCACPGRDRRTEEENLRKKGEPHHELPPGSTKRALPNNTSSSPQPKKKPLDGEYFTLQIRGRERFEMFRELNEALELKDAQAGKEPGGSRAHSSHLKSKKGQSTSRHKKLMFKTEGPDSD

Row | SMILES | outcome [1] | outcome [2] | outcome [3] | outcome [4] | outcome [5] | outcome [6] | outcome [7] | outcome [8] | outcome [9] | AC50 [3] | AC50 [5] | AC50 [1]
1 | CC(C)c1cccc(O)c1 | inactive | inactive | inactive | inactive | inactive | inactive | inactive | inactive |  |  |  | 
2 | Fc1c(F)c(F)c(Br)c(F)c1F | inactive | inactive |  | inactive | inactive |  |  | inactive | inactive |  |  | 
3 | Nc1cc([N+](=O)[O-])ccc1O | inactive | inactive |  | inactive | inactive | inactive | inactive | inactive | inactive |  |  | 
4 | CCC(C)CCCC(C)(C)O (stereo not drawn) | inactive | inactive | inactive |  |  |  |  | inactive | inactive |  |  | 
5 | CC1(CO)CN(c2ccccc2)NC1=O (stereo not drawn) | inactive | inactive |  |  | inactive | inactive |  |  | inactive |  |  | 
6 | CCCCC/C=C/C=C/C=O | inactive | inactive |  | inactive | inactive | inactive | inactive | inactive |  | 86.9 µM (active) and 30.3 µM (active) | 75 µM (active) | 
7 | O=C=NC1CCC(CC2CCC(N=C=O)CC2)CC1 (stereo not drawn) | inactive | inactive |  | inactive | inactive |  | inactive | inactive | inactive |  |  | 
8 | CC1CCC(C(C)CS)CC1S (stereo not drawn) |  | inactive | inactive | inactive | inactive | inactive | inactive | inactive |  |  |  | 152 µM (active)
9 | CC(C)=CCC[C@](C)(O)[C@@H]1CC=C(C)CC1 | inactive |  |  | inactive |  | inactive | inactive | inactive | inactive |  |  | 
10 | O=C(O)CN(CCN(CC(=O)O)CC(=O)O)CCN(CC(=O)O)CC(=O)O | inactive | inactive |  | inactive | inactive | inactive | inactive | inactive | inactive |  |  | 
11 | CC1=CCC(O)(C(C)C)CC1 (stereo not drawn) | inactive | inactive |  |  | inactive | inactive |  | inactive | inactive |  |  | 
12 | C=CC[N+](C)(C)CC=C | inactive | inactive | inactive | inactive | inactive | inactive | inactive | inactive |  |  |  | 
13 | CCCCCCCCC | inactive | inactive |  |  | inactive |  | inactive | inactive | inactive |  |  | 
14 | CCCCNC(=O)NS(=O)(=O)c1ccc(N)cc1 | inactive | inactive |  | inactive |  | inactive | inactive | inactive | inactive |  |  | 
15 | O=C1CCc2ccccc2O1 | inactive | inactive |  | inactive | inactive | inactive | inactive | inactive | inactive |  |  | 
16 | C[C@H]1C[C@@H]2[C@H]([C@@H](O)C[C@@]3(C)[C@H]2CC[C@]3(O)C(=O)CO)[C@@]2(C)C=CC(=O)C=C12 | inactive |  | inactive | inactive | inactive |  |  | inactive | inactive |  |  | 
17 | CCCCCC(=O)OCCc1ccccc1 | inactive | inactive | inactive | inactive | inactive |  | inactive |  |  |  |  | 
18 | CCCCCCCCCCCCCCCC(=O)OC[C@H](O)[C@H]1OC(=O)C(O)=C1O | inactive | inactive | inactive | inactive |  |  | inactive | inactive |  |  |  | 
19 | CCC(C)(O)CCC=C(C)C (stereo not drawn) | inactive | inactive |  | inactive | inactive | inactive | inactive | inactive |  |  |  | 
20 | c1ccc(CCCc2ccccn2)cc1 | inactive | inactive | inactive | inactive |  | inactive | inactive | inactive |  |  |  | 
21 | CCCc1ccccc1O | inactive | inactive | inactive | inactive |  | inactive | inactive | inactive |  |  |  | 
22 | CC(C)[C@@H]1CC[C@@H](C)CC1=O | inactive | inactive | inactive | inactive | inactive | inactive |  | inactive |  |  |  | 
23 | CC(=O)c1c(C)cc(C(C)(C)C)cc1C | inactive | inactive | inactive |  | inactive | inactive | inactive | inactive |  |  |  | 
24 | O=C1CCCCCCCCCCOCCCCO1 | inactive | inactive |  | inactive | inactive | inactive | inactive | inactive |  |  |  | 
25 | CCCCCCOC(=O)CCCCC | inactive | inactive | inactive | inactive |  | inactive |  | inactive |  |  |  | 
26 | NCCCCCCN | inactive | inactive | inactive |  | inactive | inactive | inactive | inactive |  |  |  | 
27 | O=C(O)c1cn(-c2ccc(F)cc2)c2cc(N3CCNCC3)c(F)cc2c1=O | inactive | inactive | inactive | inactive |  | inactive |  | inactive |  |  |  | 
28 | CCCCCCCCCOC(C)=O | inactive | inactive |  | inactive | inactive | inactive | inactive | inactive |  |  |  | 
29 | NCCOCCO | inactive | inactive | inactive | inactive | inactive | inactive |  | inactive |  |  |  | 
